Measurements taken from PubChem BioAssay (Tox21).
Records with an inconclusive call do not appear. Active and inactive are the calls of the source. Calls follow the shape of the full dose curve.

Tests used:
[1] = target: Acetylcholinesterase (Homo sapiens) (UniProt P22303); experiment: Acetylcholinesterase (AChE) small molecule antagonists: colormetric cell-based qHTS assay (AID 1347395); also: nearly all actives have a fitted effect of over 30% in size
Outline: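 SH-SY5Y cells attached overnight, exposed to compound 30 min at 37 C, then given DTNB/acetylthiocholine; after 90 min at 37 C, colorimetric thiocholine read gives cellular AChE activity.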

[2] = target: Acetylcholinesterase (Homo sapiens) (UniProt P22303); experiment: Acetylcholinesterase (AChE) small molecule antagonists: enzyme-based qHTS assay (AID 1347397); conditions: Potency: AChE enzyme activity inhibition; outcome: AChE enzyme activity inhibition; also: nearly all actives have a fitted effect of over 55% in size
Outline: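 In this quantitative HTS, compounds from the Tox21 10K collection were preincubated 30 min at ambient temperature with recombinant human AChE dispensed at 50 mU/mL. Hydrolysis of acetylthiocholine was then followed for 10 min by DTNB colour development.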

[3] = target: Acetylcholinesterase (Homo sapiens) (UniProt P22303); experiment: Acetylcholinesterase (AChE) small molecule antagonists: fluorescence cell-based qHTS assay (AID 1347398); conditions: Potency: AChE activity; outcome: AChE activity; also: nearly all actives have a fitted effect of over 50% in size
Outline: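 Cells (SH-SY5Y) attached overnight, were dosed with compound or DMSO vehicle for 30 min at 37 C, and then incubated 40 min at room temperature with acetylthiocholine and Thiolite Green; green fluorescence indexed AChE activity.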

[4] = target: Acetylcholinesterase (Homo sapiens) (UniProt P22303); experiment: Acetylcholinesterase (AChE) small molecule antagonists: enzyme-based qHTS assay with human liver microsomes (AID 1347399); conditions: Potency: qHTS inhibition; outcome: qHTS inhibition; also: nearly all actives have a fitted effect of over 60% in size
Outline: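 Recombinant human AChE (50 mU/mL in the enzyme mix) and human liver microsomes (0.25 mg/mL final) were preincubated with compound and NADPH (0.25 mg/mL final) for 30 min at 37 C. Acetylthiocholine/DTNB was then added; thiocholine was read colorimetrically after 10 min at room temperature.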
% is scaled to controls: 0 for no effect and ±100 for the full control effect.

Sequence of Acetylcholinesterase (Homo sapiens) (P22303 whole entry, looked up): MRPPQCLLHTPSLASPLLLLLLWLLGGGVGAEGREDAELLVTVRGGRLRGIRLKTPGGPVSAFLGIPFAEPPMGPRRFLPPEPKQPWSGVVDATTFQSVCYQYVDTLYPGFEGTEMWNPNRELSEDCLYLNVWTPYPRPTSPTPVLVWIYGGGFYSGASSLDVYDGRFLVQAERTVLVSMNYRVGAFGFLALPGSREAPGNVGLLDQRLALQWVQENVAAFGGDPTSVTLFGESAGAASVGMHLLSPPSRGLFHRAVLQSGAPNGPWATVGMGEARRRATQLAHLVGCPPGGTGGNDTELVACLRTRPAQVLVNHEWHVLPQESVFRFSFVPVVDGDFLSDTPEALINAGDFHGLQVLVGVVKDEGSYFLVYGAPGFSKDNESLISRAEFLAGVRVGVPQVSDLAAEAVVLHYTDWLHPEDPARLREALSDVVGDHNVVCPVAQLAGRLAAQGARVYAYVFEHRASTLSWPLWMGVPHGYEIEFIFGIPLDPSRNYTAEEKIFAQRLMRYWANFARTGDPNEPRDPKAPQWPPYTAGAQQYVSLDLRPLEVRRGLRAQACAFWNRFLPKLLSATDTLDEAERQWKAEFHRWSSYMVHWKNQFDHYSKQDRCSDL

Cc1occc(=O)c1OC(=O)C(C)C
inactive: Potency [1] | Potency [2] | Potency [3] | Potency [4]

C#CC(O)C(CC)CCCC (stereo not given)
inactive: Potency [1] | Potency [2] | Potency [3] | Potency [4]

CCCC(=O)OCC
inactive: Potency [1] | Potency [2] | Potency [3] | Potency [4]

CC(C)C(OC(=O)c1ccccc1)C(C)(C)COC(=O)c1ccccc1 (stereo not given)
inactive: Potency [1] | Potency [2] | Potency [3] | Potency [4]

C=CC(=O)OCCOCC(CC)(COCCOC(=O)C=C)COCCOC(=O)C=C
inactive: Potency [1] | Potency [2] | Potency [3] | Potency [4]

CCCCCCCCCCCBr
inactive: Potency [1] | Potency [2] | Potency [3] | Potency [4]

c1ccc2sc(SN(C3CCCCC3)C3CCCCC3)nc2c1
inactive: Potency [1] | Potency [2] | Potency [3] | Potency [4]

CCCCc1ccc2c(n1)[C@@H](c1ccc(OC)cc1C[C@H](C)C(=O)O)[C@H](C(=O)O)[C@H]2c1ccc2c(c1)OCO2
inactive: Potency [1] | Potency [2] | Potency [3] | Potency [4]

CCCCN1CCCC1C(=O)Nc1c(C)cc(C)cc1C (stereo not given)
inactive: Potency [1] | Potency [2] | Potency [3] | Potency [4]

OCc1ccccn1
inactive: Potency [1] | Potency [2] | Potency [3] | Potency [4]

CCCCC(CC)(CO)CO
inactive: Potency [1] | Potency [2] | Potency [3] | Potency [4]

COc1c(N2CCNC(C)C2)c(F)cc2c(=O)c(C(=O)O)cn(C3CC3)c12 (stereo not given)
inactive: Potency [1] | Potency [2] | Potency [3] | Potency [4]

CC(=O)Nc1cccc(C)c1
inactive: Potency [1] | Potency [2] | Potency [3] | Potency [4]

Cc1c(C(=O)NN2CCCCC2)nn(-c2ccc(Cl)cc2Cl)c1-c1ccc(Cl)cc1
inactive: Potency [1] | Potency [2] | Potency [3] | Potency [4]

Nc1nc(-c2ccccc2)c(Br)c(=O)[nH]1
inactive: Potency [1] | Potency [2] | Potency [3] | Potency [4]

S=c1[nH][nH]c(=S)s1
inactive: Potency [1] | Potency [2] | Potency [3] | Potency [4]

CCC(C)S (stereo not given)
inactive: activity, negative = inhibition [1] 1.56% [at 4.07 µM] | activity change, negative = inhibition [2] 0.922% [at 4.07 µM] | activity change, negative = inhibition [3] 4.18% [at 3.98 µM] | activity change, negative = inhibition [4] -0.581% [at 4.07 µM]

O=C(O)CNC(=O)c1ccc([N+](=O)[O-])cc1
inactive: Potency [1] | Potency [2] | Potency [3] | Potency [4]

COC(C(=O)O)c1ccccc1 (stereo not given)
inactive: Potency [1] | Potency [2] | Potency [3] | Potency [4]

c1ccc(CN(Cc2ccccc2)Cc2ccccc2)cc1
inactive: Potency [1] | Potency [2] | Potency [3] | Potency [4]

CCCCCCCCCOC(=O)c1ccccc1C(=O)OCCCCCCCCC
inactive: Potency [1] | Potency [2] | Potency [3] | Potency [4]

CC(C(=O)O)c1ccc2c(c1)[nH]c1ccc(Cl)cc12 (stereo not given)
inactive: Potency [1] | Potency [2] | Potency [3] | Potency [4]

CCCN(CCC)C(=O)C(CCC(=O)O)NC(=O)c1ccccc1 (stereo not given)
inactive: Potency [1] | Potency [2] | Potency [3] | Potency [4]

CC(C)(C)C(=O)Oc1ccc(S(=O)(=O)Nc2ccccc2C(=O)NCC(=O)O)cc1
inactive: Potency [1] | Potency [2] | Potency [3] | Potency [4]

CCC=CC#N
inactive: Potency [1] | Potency [2] | Potency [3] | Potency [4]

CCCCCCOC(=O)c1ccccc1O
inactive: Potency [1] | Potency [2] | Potency [3] | Potency [4]

CCCC(c1cc(C(C)(C)C)c(O)cc1C)c1cc(C(C)(C)C)c(O)cc1C
inactive: Potency [1] | Potency [2] | Potency [3] | Potency [4]

O=C1OC(=O)c2cc(Oc3ccc4c(c3)C(=O)OC4=O)ccc21
inactive: Potency [1] | Potency [2] | Potency [3] | Potency [4]

CCCCN(CCCC)C(C(N)=O)c1ccc(OC)cc1 (stereo not given)
inactive: Potency [1] | Potency [2] | Potency [3] | Potency [4]

CCCCC(CC)COP(=O)(O)O (stereo not given)
inactive: Potency [1] | Potency [2] | Potency [3] | Potency [4]

CC(CSC(=O)c1ccccc1)C(=O)N1C[C@@H](Sc2ccccc2)C[C@H]1C(=O)O (stereo not given in full)
inactive: activity, negative = inhibition [1] 0.861% [at 23.6 µM] | activity change, negative = inhibition [2] -0.415% [at 23.6 µM] | activity change, negative = inhibition [3] 13.2% [at 23.8 µM] | activity change, negative = inhibition [4] 2.18% [at 23.6 µM]

CC(=O)c1cccnc1
inactive: Potency [1] | Potency [2] | Potency [3] | Potency [4]

CC1(C)OC(=O)Nc2ccc(Br)cc21
inactive: Potency [1] | Potency [2] | Potency [3] | Potency [4]

CC(C)=CCCC(C)CCOC(=O)C(C)C (stereo not given)
inactive: Potency [1] | Potency [2] | Potency [3] | Potency [4]

CCCc1ccc(OC)cc1
inactive: Potency [1] | Potency [2] | Potency [3] | Potency [4]
